Some test systems named below: RPMI-8226 leukemia; OVCAR-8 ovarian; OVCAR-5 ovarian; OVCAR-4 ovarian; SK-OV-3 ovarian; IGROV1 ovarian; OVCAR-3 ovarian; HS 578T breast; NCI/ADR-RES ovarian; T-47D breast; BT-549 breast; MDA-MB-435 melanoma; SW-620 colon; MCF7 breast; HCT-116 colon; HCC-2998 colon; KM12 colon.
Common to all, as to test: NCI-60 one-dose screen, 48 h (100 = growth as untreated, 0 = no growth, -100 = all killed)
What all share (settings): 10 µM unless noted

Compounds without any hit were thinned out: in the full panel of roughly 83,000, 20% have a hit.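 How to read the values: 0–100, growth inhibition (40 = 60% inhibited); 0, no net growth; -100 to 0, cell death (-40 = 40% of starting cells died; -100 = all dead).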 Values without a mark were called inactive. Calls of active or inactive are those of the source. How the source made its calls: active means growth percent below 10; inactive means the rest.

As to `Nc1nc(SCc2ccccc2Cl)c(-c2ccccc2)c(SCc2ccccc2Cl)n1`, the growth with RPMI-8226 leukemia is 81.8%; in the test on OVCAR-8 ovarian it was 98.4%; in the test with OVCAR-5 ovarian, 84.9%; in the test on OVCAR-4 ovarian, 95.8%; in the test with SK-OV-3 ovarian it was 82.7%; in the test with IGROV1 ovarian, 97.4%. Besides, the growth is 101% in the test with OVCAR-3 ovarian; 93.4% with HS 578T breast; 90.7% in the test with NCI/ADR-RES ovarian; 58.4% in the test on T-47D breast; 113% with BT-549 breast; 88.8% in the test with MDA-MB-435 melanoma. For the same compound, the growth was 77.3% with SW-620 colon; 78% in the test with MCF7 breast; 82.2% in the test with HCT-116 colon; 99% in the test on HCC-2998 colon; 85.7% in the test on KM12 colon.

For `O=C1CC(=O)N(c2ccccc2)O1`, the growth with RPMI-8226 leukemia was 105%; with OVCAR-8 ovarian, 103%; in the test with OVCAR-5 ovarian, 92.9%; in the test with OVCAR-4 ovarian it was 110%; with SK-OV-3 ovarian, 98.4%; in the test with IGROV1 ovarian, 99%. In addition, the growth in the test with OVCAR-3 ovarian was 118%; with HS 578T breast, 110%; in the test with NCI/ADR-RES ovarian, 101%; in the test on T-47D breast it was 97.5%; in the test on BT-549 breast it was 101%; with MDA-MB-435 melanoma, 104%. For the same compound, the growth in the test with SW-620 colon was 101%; in the test on MCF7 breast, 115%; with HCT-116 colon, 101%; in the test with HCC-2998 colon it was 105%; with KM12 colon, 109%.

As to `CC[N+](CC)(CCOCCOCC[N+](CC)(CC)Cc1ccc([N+](=O)[O-])cc1)Cc1ccc([N+](=O)[O-])cc1`, the growth with RPMI-8226 leukemia is 96.6%; in the test with OVCAR-8 ovarian, 103%; in the test with OVCAR-5 ovarian, 98.8%; with OVCAR-4 ovarian, 106%; in the test with SK-OV-3 ovarian, 112%; in the test on IGROV1 ovarian, 125%. Also, the growth in the test with OVCAR-3 ovarian is 116%; with HS 578T breast, 133%; with NCI/ADR-RES ovarian, 98.9%; in the test with T-47D breast, 95.3%; with BT-549 breast, 107%; with MDA-MB-435 melanoma it was 104%. Moreover, the growth is 101% with SW-620 colon; 104% in the test on MCF7 breast; 97.8% with HCT-116 colon; 98.1% in the test with HCC-2998 colon; 101% in the test on KM12 colon.

As to `NNC(=O)NO`, the growth in the test with RPMI-8226 leukemia was 109%; in the test on OVCAR-8 ovarian, 102%; in the test with OVCAR-5 ovarian, 110%; in the test on OVCAR-4 ovarian, 101%; in the test with SK-OV-3 ovarian, 94.1%; with IGROV1 ovarian, 108%. In addition, the growth in the test with OVCAR-3 ovarian was 106%; in the test with HS 578T breast it was 96.6%; with NCI/ADR-RES ovarian, 109%; in the test with T-47D breast it was 98.9%; with BT-549 breast, 99%; with MDA-MB-435 melanoma it was 108%. Further, the growth is 103% with SW-620 colon; 94% in the test with MCF7 breast; 101% in the test with HCT-116 colon; 99.9% in the test on HCC-2998 colon; 98.2% in the test on KM12 colon.

As to `COc1ccc(-n2nnc(C(=O)O)c2-c2cc(OC)c(OC)c(OC)c2)cc1`, the growth in the test on RPMI-8226 leukemia was 99.5%; with OVCAR-8 ovarian it was 100%; with OVCAR-5 ovarian, 103%; with OVCAR-4 ovarian, 109%; in the test with SK-OV-3 ovarian, 99.1%; in the test with IGROV1 ovarian, 116%. Further, the growth in the test on OVCAR-3 ovarian was 119%; with HS 578T breast it was 102%; in the test with NCI/ADR-RES ovarian, 109%; in the test with T-47D breast, 104%; with BT-549 breast, 101%; with MDA-MB-435 melanoma, 121%. Moreover, the growth in the test with SW-620 colon is 104%; in the test with MCF7 breast it was 102%; with HCT-116 colon it was 100%; in the test on HCC-2998 colon, 99.1%; in the test on KM12 colon it was 105%.

Take `COc1ccc(-c2cc(C(=O)Nc3nc4cc(C)c(C)cc4s3)nc3cc(-c4ccccc4)nn23)cc1OC`: the growth is 88% in the test on RPMI-8226 leukemia; 110% in the test with OVCAR-8 ovarian; 111% with OVCAR-5 ovarian; 106% in the test on OVCAR-4 ovarian; 105% in the test on SK-OV-3 ovarian; 122% with IGROV1 ovarian. Besides, the growth in the test on OVCAR-3 ovarian was 138%; in the test on HS 578T breast, 111%; in the test on NCI/ADR-RES ovarian, 102%; in the test with T-47D breast, 103%; in the test on BT-549 breast, 122%; with MDA-MB-435 melanoma, 96.8%. Also, the growth in the test on SW-620 colon was 47.3%; in the test on MCF7 breast, 99%; in the test with HCT-116 colon, 108%; with HCC-2998 colon it was 99.7%; in the test with KM12 colon it was 112%.

For the compound `COc1cccc(-c2nnc(N)o2)c1`, the growth is 109% in the test with RPMI-8226 leukemia; 98.7% with OVCAR-8 ovarian; 105% in the test on OVCAR-5 ovarian; 97.9% with OVCAR-4 ovarian; 115% in the test with SK-OV-3 ovarian; 102% in the test on IGROV1 ovarian. The growth was 90.4% with OVCAR-3 ovarian; 101% in the test on HS 578T breast; 102% with NCI/ADR-RES ovarian; 97.7% with T-47D breast; 87.4% with BT-549 breast; 105% in the test with MDA-MB-435 melanoma. Further, the growth is 103% in the test on SW-620 colon; 101% in the test on MCF7 breast; 100% in the test with HCT-116 colon; 83.3% in the test with HCC-2998 colon; 106% with KM12 colon.

For the compound `C=C1c2c(C)nn(-c3ccc(C#CCOC4OC(CO)C(O)C(O)C4O)cc3)c2N(C)C23C[C@H]1C1(C)c4c(C)nn(-c5ccc(C#CCOC6OC(CO)C(O)C(O)C6O)cc5)c4N(C)C(C)(C[C@H]12)C3` (stereo partly specified), the growth with RPMI-8226 leukemia is -36.4% (active); in the test on OVCAR-8 ovarian, 12%; in the test with OVCAR-5 ovarian, 51%; in the test with OVCAR-4 ovarian, 14.7%; in the test on SK-OV-3 ovarian, 15.3%; with IGROV1 ovarian, 24.7%. Further, the growth with OVCAR-3 ovarian is 3.73% (active); with HS 578T breast it was 1.04% (active); in the test on NCI/ADR-RES ovarian, 77.2%; in the test with T-47D breast, 7.11% (active); in the test with BT-549 breast, 3.47% (active); in the test with MDA-MB-435 melanoma, 0.0883% (active). In addition, the growth was 11.6% in the test with SW-620 colon; -0.735% (active) in the test with MCF7 breast; 0.942% (active) in the test on HCT-116 colon; -3.04% (active) with HCC-2998 colon; -23.3% (active) in the test with KM12 colon.

The values are drawn from PubChem BioAssay (NCI).
